Measurements from PubChem BioAssay.
The source made the active and inactive calls.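 How the source made its calls, unless noted: active means inhibition at or above 50% at 10 µM; inactive means inhibition below 50%.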

Key:
[1] = inhibitors of TNFa-induced NFkB p65 translocation, primary screen, imaging, HUVEC, MLSMR starter and 10KST1 sets (AID 438;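 active means inhibition above 20% together with a positive visual image hit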;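 further: compound added about 3h40 before a 20 min TNFalpha stimulation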;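 on inhibition: signal is the nuclear over cytoplasmic p65 intensity ratio per well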); conditions: HUVEC TNFa-induced p65 nuclear translocation; cell count: measured here: nuclei count (cytotoxicity indicator), at 2.08 µM; inhibition: at 2 µM, stronger effect = higher value, 0% TNFa-plus-vehicle, 100% no-TNFa wells
[2] = inhibitors of mutant huntingtin aggregation, primary screen, imaging, exon1htt(103Q)mCFP cells, high-content imaging (AID 483;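 active means visual image review flags a hit and inhibition of aggregation exceeds 20%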;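 further: compound exposure lasted 3 days before fixation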;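 on nuclei count: percent of the per-plate median nuclei count of sample wells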); conditions: exon1htt(103Q)mCFP cell line, aggregate imaging, at 2 µM; inhibition of aggregation: stronger effect = higher value; nuclei count: measured here: cell count, toxicity
[3] = inhibitors of E-selectin induction by TNFa, primary screen, imaging, HUVEC, immunofluorescence, MLSMR starter and 10KST1 sets (AID 487;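 active means visually confirmed hit in the image check and inhibition above 20%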;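 on inhibition: signal is fraction of cell area covered by stained E-selectin grains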;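 on nuclei count: 100% = median nuclei count of all wells on the same plate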); conditions: HUVEC TNFalpha-induced E-selectin immunofluorescence imaging, at 2 µM; inhibition: stronger effect = higher value; nuclei count: measured here: cell number, toxicity
[4] = target: Voltage-gated potassium channel subunit beta-2 (Rattus norvegicus) (UniProt P62483); test: KvBeta enzyme negative modulators, primary screen, biochemical, NADPH fluorescence (AID 622;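 active means fluorescence slope higher than the sample average by over 3 SD, cut at about -0.22 in these data, passing the limit was not always enough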;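 further: slope of raw intensity against log time taken from 70 to 1610 s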); conditions: recombinant KvBeta, 4-cyanobenzaldehyde reduction, at 10 µM, stronger effect = higher value
Chain of Voltage-gated potassium channel subunit beta-2 (Rattus norvegicus) (P62483 whole entry, looked up): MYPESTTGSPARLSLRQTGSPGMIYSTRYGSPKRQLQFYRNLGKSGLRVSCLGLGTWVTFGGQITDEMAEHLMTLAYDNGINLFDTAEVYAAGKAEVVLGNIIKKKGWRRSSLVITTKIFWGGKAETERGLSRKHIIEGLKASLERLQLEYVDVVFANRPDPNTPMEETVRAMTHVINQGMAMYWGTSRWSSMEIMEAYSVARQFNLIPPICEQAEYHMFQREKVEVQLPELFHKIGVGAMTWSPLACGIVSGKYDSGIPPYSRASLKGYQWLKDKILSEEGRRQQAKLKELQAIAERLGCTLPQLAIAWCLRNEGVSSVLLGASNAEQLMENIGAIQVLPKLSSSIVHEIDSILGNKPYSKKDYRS

[5] = target: Voltage-gated potassium channel subunit beta-2 (Rattus norvegicus) (UniProt P62483); test: KvBeta positive modulators, primary screen, biochemical, NADPH fluorescence (AID 623;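 active means NADPH fluorescence slope more negative than the mean of all samples by about 3 SD, 99.7% confidence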;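 further: fluorescence intensity change per second fitted from 20 to 320 s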); conditions: Recombinant KvBeta, NADPH fluorescence decrease slope, 10 min; at 10 µM; stronger effect = lower value
[6] = target: Alpha-2C adrenergic receptor (Homo sapiens) (UniProt P18825); test: modulators of alpha2C/GIRK thallium flux, primary screen, cell-based, HEK293 alpha2C/GIRK1/2 (AID 624;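 active means fluorescence slope after compound addition differing from the mean of all screened samples at 99.7% confidence, in either direction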;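 further: slope of fluorescence ratio to pre-addition baseline per second over 15 to 24 s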); conditions: thallium flux BTC fluorescence, at 10 µM, actives lie on both sides
Chain of Alpha-2C adrenergic receptor (Homo sapiens) (P18825 whole entry, looked up): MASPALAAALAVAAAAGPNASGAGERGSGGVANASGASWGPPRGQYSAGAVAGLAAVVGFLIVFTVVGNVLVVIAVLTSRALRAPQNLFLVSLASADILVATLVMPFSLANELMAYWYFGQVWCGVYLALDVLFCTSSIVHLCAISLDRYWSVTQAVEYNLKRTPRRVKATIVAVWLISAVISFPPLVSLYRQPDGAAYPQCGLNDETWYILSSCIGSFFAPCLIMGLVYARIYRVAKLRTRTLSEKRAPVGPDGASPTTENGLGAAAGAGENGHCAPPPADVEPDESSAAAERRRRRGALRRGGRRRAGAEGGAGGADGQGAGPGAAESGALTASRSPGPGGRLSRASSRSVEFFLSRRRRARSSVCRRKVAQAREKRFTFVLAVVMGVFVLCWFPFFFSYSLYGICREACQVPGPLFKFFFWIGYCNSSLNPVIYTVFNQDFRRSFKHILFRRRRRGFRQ

[7] = inhibitors of Sendai virus-induced IRF3 signaling, primary screen, TLR/RLR signaling modifier project, cell-based, Sendai virus stimulus, luciferase, 10K MLSCN set (AID 602276); conditions: HEK293 RL24 IRF3 luciferase reporter, at 10 µM, stronger effect = higher value;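 further: firefly luciferase from ISG56 promoter only with Renilla not read in this screen; 0% = Sendai virus plus DMSO and 100% = medium plus DMSO without virus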
[8] = inhibitors of poly I:C-induced TLR3 signaling, primary screen, cell-based, poly I:C stimulus, luciferase, 10K MLSCN set (AID 602277;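 active means inhibition of the reporter signal at or above 50%; inactive means inhibition below 50%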); conditions: HEK293-TLR3 RL24 IRF3 luciferase reporter, at 10 µM, stronger effect = higher value

Structure (SMILES)	cell count [1]	inhibition [1]	inhibition of aggregation [2]	nuclei count [2]	inhibition [3]	nuclei count [3]	fluorescence slope [4]	NADPH fluorescence slope [5]	slope [6]	inhibition [7]	inhibition [8]
O=C(NCCO)c1cc2ccccc2cc1O	489	-8.2% (inactive)	23.4% (inactive)	85.8%	-92.3% (inactive)	109%	-0.47 (inactive)	-2.1e-05 (inactive)	0.00658 (inactive)	-5.48% (inactive)	-4.78% (inactive)
CC(=O)OC1c2ccccc2C(=O)N1Cc1ccccc1Cl (centres undefined)	468	-2.8% (inactive)	34% (inactive)	61%	-13.3% (inactive)	106%	-0.552 (inactive)	-4.6e-05 (inactive)	0.00651 (inactive)	4.84% (inactive)	27.6% (inactive)
Cc1ccc(-n2ncc3c(=O)[nH]c(SCC(=O)N4CCN(c5ccccc5)CC4)nc32)cc1	229	-8.5% (inactive)	12.5% (inactive)	93.6%	-22.6% (inactive)	118%	-0.358 (inactive)	-1.3e-05 (inactive)	0.00346 (inactive)	9.1% (inactive)	23.7% (inactive)
Cc1ccccc1-n1nnc2c(=O)oc3ccccc3c21	345	-1.6% (inactive)	20.9% (inactive)	98.5%	-83% (inactive)	96.8%	-0.347 (inactive)	-3.7e-05 (inactive)	0.00409 (inactive)	12.8% (inactive)	26.7% (inactive)
CN(C(=O)c1ccccc1Cl)c1ccccc1	611	-2.4% (inactive)	3% (inactive)	107%	-28.1% (inactive)	92.5%	-0.561 (inactive)	-2e-06 (inactive)	0.00587 (inactive)	15% (inactive)	18.4% (inactive)
O=C(Nc1cccc(C(F)(F)F)c1)c1ccco1	580	-5.4% (inactive)	4.3% (inactive)	113%	-33.8% (inactive)	99.3%	-0.617 (inactive)	-5.6e-05 (inactive)	0.00406 (inactive)	-7.21% (inactive)	-42.6% (inactive)
Oc1cccc(C=NCc2ccccc2)c1O	332	-2.5% (inactive)	15.5% (inactive)	102%	-100% (inactive)	130%	-0.46 (inactive)	-4e-05 (inactive)	0.00215 (inactive)	10.5% (inactive)	41.8% (inactive)
CCOC(=O)c1nnn(CC(=O)Nc2cccc(F)c2)c1C(=O)OCC	581	-7.9% (inactive)	8.9% (inactive)	124%	-41.8% (inactive)	112%	-0.6 (inactive)	-1.1e-05 (inactive)	0.00821 (inactive)	3.63% (inactive)	12.6% (inactive)
C=CCn1c(=O)n(CCOC)c(=O)c2sc3ccccc3c21	733	-3.4% (inactive)	-12% (inactive)	87.6%	-34% (inactive)	102%	-0.566 (inactive)	-3.7e-05 (inactive)	0.00805 (inactive)	-6.44% (inactive)	51% (active)
COc1ccc(C(=O)Cn2nnc(-c3cccs3)n2)cc1	368	-7% (inactive)	27.6% (inactive)	89.5%	-0.6% (inactive)	100%	-0.407 (inactive)	-4.9e-05 (inactive)	0.00512 (inactive)	-2.35% (inactive)	-30.5% (inactive)
COc1ccccc1OCCOCCn1cnc2ccccc2c1=O	561	-2.8% (inactive)	24.9% (inactive)	79.3%	2.6% (inactive)	94.4%	-0.488 (inactive)	-4.9e-05 (inactive)	0.00575 (inactive)	10.3% (inactive)	12.5% (inactive)
O=S(c1ccsc1)c1ccsc1	444	6.5% (inactive)	1.4% (inactive)	95.8%	13% (inactive)	99.8%	-0.497 (inactive)	-4.1e-05 (inactive)	0.00527 (inactive)	19.8% (inactive)	26.3% (inactive)
C1CCc2nnc(-c3nnc4n3CCCCC4)n2CC1	396	3% (inactive)	-5.5% (inactive)	100%	-3.6% (inactive)	105%	-0.344 (inactive)	-2.9e-05 (inactive)	0.00555 (inactive)	11.6% (inactive)	10.3% (inactive)
CC1=C(C)CC2C(=O)N(c3cccc4ccccc34)C(=O)C2C1 (centres undefined)	705	-2.3% (inactive)	1.2% (inactive)	106%	-28.7% (inactive)	106%	-0.569 (inactive)	-2.7e-05 (inactive)	0.00739 (inactive)	0.65% (inactive)	28.7% (inactive)
